PPARg SRC-3 ag – PPARgamma agonists recruiting SRC-3 coactivator, primary screen, biochemical; Peroxisome proliferator-activated receptor gamma (Homo sapiens), P37231; biochemical PPARgamma/SRC-3 coactivator recruitment assay; activation, % at 8 µM; 200,000 tested, 0.26% active; AID 731, 2007; in the data active = activation above about 23%
Target sequence (P37231 whole entry, looked up): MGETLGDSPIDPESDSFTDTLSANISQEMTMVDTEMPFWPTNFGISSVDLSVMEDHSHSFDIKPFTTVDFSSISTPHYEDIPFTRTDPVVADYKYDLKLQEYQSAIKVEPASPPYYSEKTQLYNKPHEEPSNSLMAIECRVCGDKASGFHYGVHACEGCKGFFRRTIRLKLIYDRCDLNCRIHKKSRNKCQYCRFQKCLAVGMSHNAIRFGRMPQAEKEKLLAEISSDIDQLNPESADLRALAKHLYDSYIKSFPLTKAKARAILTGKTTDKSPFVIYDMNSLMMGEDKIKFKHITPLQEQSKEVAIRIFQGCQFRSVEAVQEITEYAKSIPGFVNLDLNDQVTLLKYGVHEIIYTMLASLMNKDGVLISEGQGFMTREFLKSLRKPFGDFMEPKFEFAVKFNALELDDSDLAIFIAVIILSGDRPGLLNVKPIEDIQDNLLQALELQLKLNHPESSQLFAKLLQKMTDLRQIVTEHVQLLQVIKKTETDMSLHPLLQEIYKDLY
PPARg SRC1 recr – PPARgamma agonists recruiting SRC-1 coactivator, primary screen, biochemical; Peroxisome proliferator-activated receptor gamma (Homo sapiens), P37231; PPARgamma-SRC-1 coactivator recruitment biochemical assay; 200,000 tested, 0.41% active; AID 631, 2007; activation, % at 8 µM; in the data active = activation above about 19%
SRC1 TRFRET art – TR-FRET detection interference compounds, primary screen, artefact control for PPARgamma SRC-1 recruitment agonists, biochemical, TR-FRET emission ratio; TR-FRET detection artefact counter-screen; stronger effect = higher value; TR-FRET ratio at 8 µM; 99,000 tested, 0.34% active; AID 1051, 2008; in the data active = TR-FRET ratio above about 2300
PPARg SRC2 recr – agonists of PPARg-SRC-2 recruitment, primary screen, biochemical, HTS; 200,000 tested, 0.34% active; Peroxisome proliferator-activated receptor gamma (Homo sapiens), P37231; AID 1032, 2008; activation, % at 8 µM; PPARgamma LBD-SRC-2 recruitment; in the data active = activation above about 22%
SRC2 TRFRET art – TR-FRET signal artefacts, primary screen, artefact control for PPARgamma SRC-2 agonist project, biochemical | AID 1049, 2008 | 200,000 tested, 0.4% active | TR-FRET artefact counter-screen; stronger effect = higher value | TR-FRET ratio at 8 µM
SRC3 TRFRET art – TR-FRET detection interference compounds, artefact control for PPARgamma SRC-3 recruitment agonists, biochemical, TR-FRET ratio | TR-FRET ratio at 8 µM | AID 1048, 2008 | 99,000 tested, 0.39% active | TR-FRET artefact counter-screen, PPARgamma/SRC-3 format; stronger effect = higher value
Numbers stand for hits; - = inactive; . = no result given. The list is not random: actives were taken first. Their share in the collection is about 0.84%. Rule as the data show it, unless noted: active = TR-FRET ratio above about 2000; inactive = the rest.

SMILES	PPARg SRC-3 ag	PPARg SRC1 recr	SRC1 TRFRET art	PPARg SRC2 recr	SRC2 TRFRET art	SRC3 TRFRET art
COc1ccccc1CNC(=O)CSc1nc(N)c(C#N)c(-c2cccs2)c1C#N	29.5	-	.	-	-	.
CCN1CCCC1CNC(=O)c1cc2c(-c3ccc(Cl)cc3)nn(C)c2s1 (stereo unspecified)	-	22	.	-	-	.
COc1cccc(-c2nc(-c3ccc(NC(=O)Cc4ccccc4OC)cc3)no2)c1	-	-	.	-	1985	.
Cn1c2ccccc2c2cc(C(=O)OCC(=O)N3CC(=O)Nc4ccccc43)sc21	-	-	.	-	2536	.
COC(=O)c1c(NC(=O)COC(=O)[C@@H](NS(=O)(=O)c2ccc(C)cc2)C(C)C)sc2c1CCC2	-	-	2338	-	-	-
Cc1sc(-n2c(C)cc(/C=N/n3cnnc3)c2C)c(C#N)c1C	29.5	-	.	-	-	.
CCOC(=O)C1C(=O)NC(SC)=C(C#N)C1c1ccccc1F (stereo unspecified)	-	-	-	-	-	-
Cc1ccc2c(c1)sc(=NC(=O)c1cccs1)n2C	-	-	2965	-	-	3246
Cc1ccc2nc(N3C(=O)C(O)=C(C(=O)c4ccco4)C3c3cccs3)sc2c1 (stereo unspecified)	64	38	.	47	2260	.
O=C(Cc1ccccc1)Nc1ccc2c(c1)CCC2	-	-	-	-	-	-
COc1ccc(-c2sc(NC(C)=O)nc2-c2ccccc2)cc1	-	-	-	-	-	-
CCC1Oc2ccccc2N(CC(=O)NCc2ccco2)C1=O (stereo unspecified)	-	-	-	-	-	-
COC(=O)C(NC(=O)CSc1nc(N)cc(=O)[nH]1)c1ccccc1 (stereo unspecified)	-	-	-	-	-	-
O=C(Nc1cccc2ccccc12)c1cn(-c2ccccc2)nc1-c1cccs1	-	-	.	-	2231	.
Cc1ccc(NC(=O)c2sc3ccccc3c2Cl)nc1	-	36	.	-	-	.
CCCn1c(=O)n(C)c(=O)c2c(SCC(=O)NC34CC5CC(CC(C5)C3)C4)nc(CC(C)C)nc21	-	-	-	-	-	-
Cc1ccc(S(=O)(=O)N2CCC(=O)N(C(COCc3ccc(Cl)cc3)Cc3ccccc3)CC2)cc1 (stereo unspecified)	-	-	-	-	-	-
O=c1oc2ccccc2cc1-c1cn2ccccc2n1	60.2	-	-	-	-	3228
C=CCN1C=CC(=C/C=C(/C#N)C(=O)OCC)C=C1	-	26	.	-	-	.
COC(=O)c1c(C)[nH]c(C(=O)CSc2ncnc3sc(-c4ccccc4)cc23)c1C	-	-	-	-	-	-
CSc1nc2ccc3nc(NC(=O)c4cccs4)sc3c2s1	-	41	.	-	-	.
Cn1nc(-c2ccccc2)c(C(=O)Nc2ccc(C(F)(F)F)cc2)c1Cl	32	-	.	-	-	.
c1csc(Cc2nn3c(-c4n[nH]c5c4CCC5)nnc3s2)c1	-	20	.	-	-	.
O=C(c1ccccc1)N1CCSC1=S	-	-	.	-	-	.
CN1CCN(c2ccc(-c3ccnn3C(=O)Nc3cccc(C(F)(F)F)c3)cc2)CC1	-	-	-	-	-	-
SMILES	PPARg SRC-3 ag	PPARg SRC1 recr	SRC1 TRFRET art	PPARg SRC2 recr	SRC2 TRFRET art	SRC3 TRFRET art
CC(=O)c1c(C)n(-c2ccccc2)c2ccc(OCC(N)=O)cc12	-	-	-	-	-	-
COC(=O)c1ccc2nc(NC(=O)C(C)(C)C)sc2c1	-	-	-	-	-	-
COc1ccc(-c2cc(-c3ccc(Br)cc3)nc3ncnn23)cc1OC	-	-	.	-	2400	.
CN(CC1CCCO1)S(=O)(=O)c1ccc(C(=O)Nc2nc3cc4c(cc3s2)OCO4)cc1 (stereo unspecified)	-	-	.	23	-	.
O=C(O)CCC(=O)Nc1cccc(C(=O)Nc2ccc(Br)cc2)c1	-	-	-	-	-	-
COc1ccc(-c2cc(-c3ccccc3)nc(SCC(=O)Nc3ncc(C)s3)c2C#N)cc1	-	-	-	-	-	-
CCn1cc(CNCc2cn(C)nc2-c2ccc(C3CCCCC3)cc2)cn1	-	22	-	-	-	-
COC(=O)c1ccc(COC(=O)c2ccc(S(=O)(=O)N3CCC(C)CC3)cc2)o1	-	21	.	-	-	.
Cc1ccc[n+](C2C(c3ccc([N+](=O)[O-])cc3)C(C#N)=C([S-])NC2(O)C2CC2)c1 (stereo unspecified)	-	-	-	-	-	-
COc1cccc(/C=c2/s/c(=C(\C#N)C(=O)N3CCOCC3)n(-c3ccccc3)c2=O)c1	48.4	-	.	-	-	.
CCCc1nc(SCC(=O)c2ccc(F)cc2)c2ccccc2n1	-	-	-	-	-	-
COc1ccccc1N(CC(=O)NCC1CCCO1)C(=O)CCC(=O)Nc1nccs1 (stereo unspecified)	-	-	.	25	-	.
Cc1ccc(N2C(=O)NC(C(F)(F)F)(C(F)(F)F)C3=C2CC(C)(C)CC3=O)cc1	-	-	-	-	-	-
O=[N+]([O-])c1ccccc1-c1ccc(C(=S)N2CCCC2)o1	-	-	-	-	1992	-
Cc1c(Nc2scc(-c3ccccc3)[n+]2-c2ccccc2)c(=O)n(-c2ccccc2)n1C	-	-	-	-	-	-
Cn1c(=O)cc(OCCCC(=O)N2CCN(c3ccccc3)CC2)c2ccccc21	-	-	.	-	-	.
COc1ccc2c(C)cc(SCC(=O)c3ccc4c(c3)OCO4)nc2c1	-	-	.	-	3035	.
O=C(Nc1nc2ccccc2c(=O)[nH]1)c1ccccc1SCc1ccccc1	-	-	-	-	-	2104
C#CCn1c(=NC(=O)c2ccc(Br)s2)sc2cc(NC(C)=O)ccc21	-	-	-	-	-	-
CN(C)S(=O)(=O)c1cccc(NC(=O)c2cc(-c3cccs3)nn2-c2cccc(Cl)c2)c1	-	-	-	-	2193	2416
Cc1c(N=Cc2nc3ccccc3n2C)c(=O)n(-c2ccccc2)n1C	-	-	.	-	-	.
COc1ccc(/C=c2\s/c(=C(/C#N)C(=O)NCc3ccco3)n(-c3ccccc3)c2=O)cc1	-	-	-	-	-	-
CCOc1ccc(NC(=S)NC(C)C(c2ccccc2)N2CCN(C)CC2)cc1 (stereo unspecified)	-	-	-	-	-	-
Cc1ccc(C2C(C#N)=C(N)SC(N)=C2C#N)o1	-	19	.	23	2112	.
CC(=O)N1CCN(c2ccc(NC(=O)/C=C/c3ccccc3)cc2)CC1	-	-	-	24	-	-
Cc1ccc(NC(=O)/C(=C/c2cccc([N+](=O)[O-])c2)NC(=O)C2CCCCC2)c(C)c1	-	-	.	-	-	.
Cc1nc(N2CCN(S(=O)(=O)c3ccccc3C#N)CC2)c2c(-c3cccs3)csc2n1	-	-	-	-	-	2725
O=C(Nc1ccc2c(c1)OCCO2)c1cc2sccc2n1Cc1ccc(F)cc1	-	-	.	-	-	.
